Data: PubChem BioAssay (EPA / NIEHS)
Where “and” joins values, the source holds several entries; their conditions need not be identical. Equal entries are not always repeated. Where a structure was tested more than once in an assay, its records may differ in their call. Calls of active or inactive are those of the source. The calls were made as follows: active = hit-call score of the fitted dose curve at least 0.9, where 1 is the maximum; inactive = score below 0.9.

What was measured:
[1] = read-out: Macrophage colony-stimulating factor (MCSF), CSF1 (gene 1435); test: BSK_CASM3C_MCSF: BioMAP Diversity Plus: CASM3C Assay for Macrophage colony-stimulating factor (MCSF) Biomarker Activity (AID 2283044); conditions: primary human coronary artery smooth muscle cells; actives raise or lower the signal;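 also: M-CSF protein amount quantified by ELISA after 24 h exposure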
[2] = read-out: Low-density lipoprotein receptor (LDLR), LDLR (gene 3949); test: BSK_CASM3C_LDLR: BioMAP Diversity Plus: CASM3C Assay for Low-density lipoprotein receptor (LDLR) Biomarker Activity (AID 2283045); conditions: primary human coronary artery smooth muscle cells; actives raise or lower the signal;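 also: LDLR protein level on the cell surface quantified by ELISA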
[3] = read-out: Monocyte Chemoattractant Protein-1 (MCP1), CCL2 (gene 6347); test: BSK_CASM3C_MCP1: BioMAP Diversity Plus: CASM3C Assay for Monocyte Chemoattractant Protein-1 (MCP1) Biomarker Activity (AID 2283046); conditions: primary human coronary artery smooth muscle cells; actives raise or lower the signal;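 also: MCP-1 level quantified by ELISA 24 h after dosing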
[4] = BSK_CASM3C_Proliferation: Cell Proliferation Assessment in the BioMAP Diversity Plus: CASM3C Assay (AID 2283047); conditions: primary human coronary artery smooth muscle cells;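 also: sulforhodamine B total protein stain as relative cell number at 560 nm; sub-confluent cells exposed 48 h before staining; fitted both ways against DMSO so gain or loss of cell number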
[5] = read-out: Monokine induced gamma interferon (MIG), CXCL9 (gene 4283); test: BSK_CASM3C_MIG: BioMAP Diversity Plus: CASM3C Assay for Monokine induced gamma interferon (MIG) Biomarker Activity (AID 2283048); conditions: primary human coronary artery smooth muscle cells; actives raise or lower the signal;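 also: MIG protein level measured by ELISA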
[6] = read-out: serum amyloid A (SAA), SAA1 (gene 6288); test: BSK_CASM3C_SAA: BioMAP Diversity Plus: CASM3C Assay for serum amyloid A (SAA) Biomarker Activity (AID 2283049); conditions: primary human coronary artery smooth muscle cells; actives raise or lower the signal;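 also: SAA protein level quantified by ELISA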
[7] = BSK_CASM3C_SRB: Viability Assessment in the BioMAP Diversity Plus: CASM3C Assay (AID 2283050); conditions: primary human coronary artery smooth muscle cells;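 also: total protein by SRB staining as cytotoxicity measure in parallel cultures; cells exposed to compound for 24 h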
[8] = read-out: Thrombomodulin, THBD (gene 7056); test: BSK_CASM3C_Thrombomodulin: BioMAP Diversity Plus: CASM3C Assay for Thrombomodulin Biomarker Activity (AID 2283051); conditions: primary human coronary artery smooth muscle cells; actives raise or lower the signal;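 also: thrombomodulin protein level measured by ELISA 24 h after dosing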
[9] = read-out: Tissue Factor, F3 (gene 2152); test: BSK_CASM3C_TissueFactor: BioMAP Diversity Plus: CASM3C Assay for Tissue Factor Biomarker Activity (AID 2283052); conditions: primary human coronary artery smooth muscle cells; actives raise or lower the signal;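 also: cell surface tissue factor protein level read by ELISA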
[10] = read-out: Interferon-gamma inducible Protein 10 (IP10), CXCL10 (gene 3627); test: BSK_hDFCGF_IP10: BioMAP Diversity Plus: hDFCGF Assay for Interferon-gamma inducible Protein 10 (IP10) Biomarker Activity (AID 2283053); conditions: primary human foreskin fibroblasts; actives raise or lower the signal
How it was run: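 ELISA quantification of IP-10 after a 24 h chemical exposure of human dermal foreskin fibroblast primary cultures. Both increases and decreases versus DMSO fitted.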

SMILES | outcome [1] | AC50 [2] | outcome [2] | outcome [3] | outcome [4] | outcome [5] | outcome [6] | outcome [7] | outcome [8] | outcome [9] | outcome [10] | AC50 [4] | AC50 [6] | AC50 [8] | AC50 [3] | AC50 [5] | AC50 [10] | AC50 [1] | AC50 [7] | AC50 [9]
C=C[Si](OC(C)=O)(OC(C)=O)OC(C)=O | inactive | 1.25 µM (active) | inactive | inactive | inactive | inactive | inactive | inactive | inactive | inactive | inactive | – | – | – | – | – | – | – | – | –
C=CC=CC=CCCCCC | inactive | – | inactive | inactive | – | inactive | inactive | inactive | inactive | inactive | inactive | 5 µM (active) | – | – | – | – | – | – | – | –
C=CCOCC(O)CCl (stereo unspecified) | inactive | – | inactive | inactive | inactive | inactive | inactive | inactive | inactive | inactive | inactive | – | – | – | – | – | – | – | – | –
O=C(Nc1ccccc1SSc1ccccc1NC(=O)c1ccccc1)c1ccccc1 | inactive | – | inactive | inactive | – | inactive | – | inactive | – | inactive | inactive | 5.1 µM (active) | 5.22 µM (active) | 5.27 µM (active) | – | – | – | – | – | –
CCOC(=O)c1ccccc1C(=C1C=C(Br)C(=O)C(Br)=C1)c1cc(Br)c(O)c(Br)c1 | inactive | – | inactive | – | – | – | inactive | inactive | – | inactive | – | 20.3 µM (active) and 22.1 µM (active) | – | 15.8 µM (active) and 20.4 µM (active) | 17.4 µM (active) and 20 µM (active) | 19.4 µM (active) and 22.2 µM (active) | 3.65 µM (active) and 3.77 µM (active) | – | – | –
CC1OC1C1CCC2(C)OC2C1 (stereo unspecified) | inactive | – | inactive | inactive | inactive | inactive | inactive | inactive | inactive | inactive | inactive | – | – | – | – | – | – | – | – | –
COc1ccc2nc(N)sc2c1 | inactive | – | inactive | inactive | inactive | inactive | inactive | inactive | inactive | inactive | inactive | – | – | – | – | – | – | – | – | –
CCCCNc1ccc(NCCCC)c2c1C(=O)c1ccccc1C2=O | inactive | – | inactive | inactive | inactive | inactive | inactive | inactive | inactive | inactive | inactive | – | – | – | – | – | – | – | – | –
CCCCC(CC)COC(=O)c1ccccc1O (stereo unspecified) | inactive | – | inactive | inactive | inactive | inactive | inactive | inactive | inactive | inactive | – | – | – | – | – | – | 16.4 µM (active) | – | – | –
CCCCCCCCc1ccc(Nc2ccc(CCCCCCCC)cc2)cc1 | inactive | – | inactive | inactive | – | inactive | inactive | inactive | inactive | inactive | inactive | 14.9 µM (active) | – | – | – | – | – | – | – | –
CCCCC(CC)COCC1CO1 (stereo unspecified) | inactive | – | inactive | inactive | inactive | inactive | inactive | inactive | inactive | inactive | inactive | – | – | – | – | – | – | – | – | –
CCOc1nc(F)cc2nc(S(=O)(=O)Nc3c(Cl)cccc3C(=O)OC)nn12 | inactive | – | inactive | inactive | inactive | inactive | inactive | inactive | inactive | inactive | inactive | – | – | – | – | – | – | – | – | –
C#CC1(O)CC[C@H]2[C@@H]3CCC4=CCCC[C@@H]4[C@H]3CC[C@@]21C (stereo partly specified) | – | – | inactive | – | – | – | – | – | – | – | – | 8.11 µM (active) | 20 µM (active) | 20 µM (active) | 32.1 µM (active) | 20 µM (active) | 34.4 µM (active) | 20 µM (active) | 31 µM (active) | 20 µM (active)
CCO[Si](CCCN=C=O)(OCC)OCC | inactive | – | inactive | inactive | inactive | inactive | inactive | inactive | inactive | inactive | inactive | – | – | – | – | – | – | – | – | –
O=Nc1ccc(O)cc1 | inactive | – | inactive | inactive | inactive | inactive | inactive | inactive | inactive | inactive | inactive | – | – | – | – | – | – | – | – | –
c1ccc(-c2ccccn2)nc1 | inactive | – | inactive | inactive | inactive | inactive | inactive | inactive | inactive | inactive | inactive | – | – | – | – | – | – | – | – | –
O=C1CCCN1CCO | inactive | – | inactive | inactive | inactive | inactive | inactive | inactive | inactive | inactive | inactive | – | – | – | – | – | – | – | – | –
CO[Si](OC)(OC)c1ccccc1 | inactive | – | inactive | inactive | inactive | inactive | inactive | inactive | inactive | inactive | inactive | – | – | – | – | – | – | – | – | –
